Results filed as inconclusive are left out. Calls of active or inactive are those of the source. Unless noted, calls come from the whole dose curve; as a rule, active = well fitted curve in the direction sought with a large enough effect in the repeat runs; inconclusive = weak or mixed curves; inactive = no such curve, though single readings can be large; an effect the other way counts as inactive or inconclusive.
What was measured:
[1] = molecular target: Retinoic acid receptor RXR-alpha (Homo sapiens) (UniProt P19793); experiment: qHTS assay to identify small molecule agonists of the RXR signaling pathway (AID 1159527; calls by dose curve; note: nearly all actives have a fitted effect of over 35% in size)
Outline: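 16 hr incubation of compound-treated RXR-alpha-UAS-bla HEK 293T cells (2% charcoal-stripped FBS, 37 C) preceded a 2 hr room-temperature LiveBLAzer FRET substrate step and blue/green fluorescence measurement.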

[2] = qHTS assay to identify small molecule agonists of the RXR signaling pathway - cell viability counter screen (AID 1159529);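 note: HEK 293T cells carrying an RXR-alpha UAS beta-lactamase reporter; series mostly up to about 77 µM; nearly all actives have a fitted effect of over 50% in size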
Outline: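 In this parallel viability measure, GeneBLAzer RXR-alpha HEK 293T cells (2% charcoal-stripped FBS) were given a 5 hr preincubation, treated with compounds 16 hr at 37 C, and read by CellTiter-Glo luminescence.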

[3] = qHTS assay to identify small molecule antagonists of the retinoid acid receptor (RAR) signaling pathway - cell viability counter screen (AID 1159551); note: nearly all actives have a fitted effect of over 35% in size
Outline: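 C3RL4 RARE-luciferase cells, 1,000/well, incubated overnight, then dosed with compound plus 1 uM retinol (final). After 6 hr at 37 C, viability read by CellTiter-Glo ATP luminescence following 30 min at room temperature.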

[4] = qHTS assay to identify small molecule antagonists of the estrogen related receptor (ERR) signaling pathway from Tox21 library - cell viability counter screen (AID 1224834); note: nearly all actives have a fitted effect of over 30% in size
Outline: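 ERR reporter cells, 2,000 per well, rested 6 h, then exposed to compound in DMSO for 17.5 hours at 37 C. Viability read as fluorescence after 30 min with CellTiter-Fluor.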

[5] = qHTS assay to identify small molecule agonists of the constitutive androstane receptor (CAR) signaling pathway - cell viability counter screen (AID 1224836); note: series mostly up to about 92 µM; nearly all actives have a fitted effect of over 45% in size
Outline: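 Using CellTiter-Fluor, viability of HepG2 cells harbouring hCAR and CYP2B6-2.2kb was measured following 23 h incubation with a 15-concentration compound series plus PK11195 (0.75 uM final).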

[6] = qHTS assay to identify small molecule antagonists of the constitutive androstane receptor (CAR) signaling pathway - cell viability counter screen (AID 1224837); note: series mostly up to about 92 µM; nearly all actives have a fitted effect of over 45% in size
Outline: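 HepG2 cells stably carrying hCAR and CYP2B6-2.2kb reporter, stimulated with 50 nM CITCO and compounds at 15 concentrations for 23 h at 37 C. Viability measured by CellTiter-Fluor fluorescence.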

[7] = molecular target: Nuclear receptor subfamily 1 group I member 3 (Homo sapiens) (UniProt Q14994); experiment: qHTS assay to identify small molecule antagonists of the constitutive androstane receptor (CAR) signaling pathway (AID 1224838); note: nearly all actives have a fitted effect of over 40% in size
Outline: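 HepG2 cells stably carrying hCAR and a CYP2B6-2.2kb luciferase reporter, seeded 4 hrs before compound (15 concentrations). Stimulated with 50 nM CITCO for 24 hr at 37 C. ONE-Glo luminescence read after 30 min at room temperature.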

[8] = molecular target: Nuclear receptor subfamily 1 group I member 3 (Homo sapiens) (UniProt Q14994); experiment: qHTS assay to identify small molecule agonists of the constitutive androstane receptor (CAR) signaling pathway (AID 1224839); note: series mostly up to about 92 µM; nearly all actives have a fitted effect of over 15% in size
Outline: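 Double-stable HepG2 cells (hCAR, CYP2B6-2.2kb) seeded 4 h before compound addition. Exposure 24 h with 0.75 uM PK11195 final. Luciferase detected by ONE-Glo.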

[9] = qHTS assay to identify small molecule antagonists of the estrogen related receptor signaling pathway with the pleiotropic PPARgamma coactivator (PGC) from Tox21 10K library - cell viability counter screen (AID 1224840; active = well fitted cell-killing curve with a large enough effect in the repeat runs, not every such curve was filed as active; note: nearly all actives have a fitted effect of over 40% in size)
Outline: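 PGC/ERR cells (2,000/well) plated 6 h, then compound-treated for 17.5 h at 37 C. Viability measured by CellTiter-Fluor fluorescence after 30 min at 37 C, multiplexed with the pathway assay.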

[10] = molecular target: Luciferin 4-monooxygenase (Photinus pyralis) (UniProt P08659); experiment: qHTS assay to identify small molecule inhibitors of firefly luciferase (AID 1224835); note: series mostly up to about 120 µM; nearly all actives have a fitted effect of over 25% in size
Outline: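 Quantitative HTS format; KM concentrations of both substrates. Purified P. pyralis FLuc activity quantified from luminescence images.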

[11] = qHTS assay to identify small molecule antagonists of the estrogen related receptor signaling pathway with the pleiotropic PPARgamma coactivator (PGC) from Tox21 10K library (AID 1224841; call rule not given here; note: series mostly up to about 92 µM; actives are mostly falling curves and most rising ones were filed inactive; nearly all actives have a fitted effect of over 50% in size)
Outline: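 PGC/ERR cell line, 2,000 cells/well, pre-incubated 6 hours at 37 C, then exposed to compounds for 18 hours at 37 C; luciferase read with One-Glo luminescence after 30 min at room temperature.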

[12] = qHTS assay to identify small molecule agonists of the estrogen related receptor signaling pathway with the pleiotropic PPARgamma coactivator (PGC) from Tox21 10K library (AID 1224842); note: nearly all actives have a fitted effect of over 15% in size
Outline: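 PGC/ERR reporter cells (NTP line) were seeded 2,000 per well, rested 6 h at 37 C/5% CO2, then pin-dosed with compounds in DMSO for 18 h at 37 C; luciferase read by One-Glo luminescence after 30 min at room temperature.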
% is set by controls: 0 for no effect and ±100 for the full control effect.

Sequence of Nuclear receptor subfamily 1 group I member 3 (Homo sapiens) (Q14994 whole entry, looked up): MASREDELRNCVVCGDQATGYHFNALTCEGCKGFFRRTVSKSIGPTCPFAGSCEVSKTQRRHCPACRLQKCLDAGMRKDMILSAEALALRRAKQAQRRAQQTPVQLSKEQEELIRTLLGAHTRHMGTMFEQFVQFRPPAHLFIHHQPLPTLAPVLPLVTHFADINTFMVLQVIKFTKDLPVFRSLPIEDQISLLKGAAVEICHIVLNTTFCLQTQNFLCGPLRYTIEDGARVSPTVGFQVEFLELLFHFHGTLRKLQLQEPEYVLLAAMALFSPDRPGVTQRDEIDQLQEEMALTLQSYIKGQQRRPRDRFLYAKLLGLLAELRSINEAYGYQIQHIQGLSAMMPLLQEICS
Sequence of Retinoic acid receptor RXR-alpha (Homo sapiens) (P19793 whole entry, looked up): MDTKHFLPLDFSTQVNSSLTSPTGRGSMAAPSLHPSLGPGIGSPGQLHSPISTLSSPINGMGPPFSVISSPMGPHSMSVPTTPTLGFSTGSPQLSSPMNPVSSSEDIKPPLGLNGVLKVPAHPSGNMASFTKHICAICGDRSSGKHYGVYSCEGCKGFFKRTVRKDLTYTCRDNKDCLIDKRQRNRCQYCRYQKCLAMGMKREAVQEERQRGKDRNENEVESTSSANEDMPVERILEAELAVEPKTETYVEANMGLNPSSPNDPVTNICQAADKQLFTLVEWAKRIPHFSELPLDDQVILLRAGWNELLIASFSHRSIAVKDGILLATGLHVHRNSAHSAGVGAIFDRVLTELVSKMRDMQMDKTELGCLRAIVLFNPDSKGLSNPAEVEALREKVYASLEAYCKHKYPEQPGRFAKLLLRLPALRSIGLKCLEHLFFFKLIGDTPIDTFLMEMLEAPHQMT
Sequence of Luciferin 4-monooxygenase (Photinus pyralis) (P08659 whole entry, looked up): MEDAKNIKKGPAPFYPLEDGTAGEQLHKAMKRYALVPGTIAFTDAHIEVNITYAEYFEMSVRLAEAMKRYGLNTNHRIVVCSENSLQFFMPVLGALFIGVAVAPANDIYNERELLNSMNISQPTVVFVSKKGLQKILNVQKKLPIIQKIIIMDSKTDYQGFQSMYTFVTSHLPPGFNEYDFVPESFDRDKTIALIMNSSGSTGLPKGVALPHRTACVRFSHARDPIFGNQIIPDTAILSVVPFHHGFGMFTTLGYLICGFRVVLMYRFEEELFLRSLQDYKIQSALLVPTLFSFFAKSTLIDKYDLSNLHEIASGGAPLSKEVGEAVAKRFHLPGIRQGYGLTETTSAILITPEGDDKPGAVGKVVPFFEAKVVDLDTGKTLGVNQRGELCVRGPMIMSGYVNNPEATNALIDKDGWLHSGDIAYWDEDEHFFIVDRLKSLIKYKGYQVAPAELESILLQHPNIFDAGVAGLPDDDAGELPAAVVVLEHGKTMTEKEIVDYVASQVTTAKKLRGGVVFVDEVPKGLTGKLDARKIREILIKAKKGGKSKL

CC(C)[N+](C)(C)CC(O)COc1cccc2ccccc12 (stereo not drawn)
inactive: Potency [1] | Potency [2] | outcome [3] | Potency [4] | outcome [5] | outcome [6] | Potency [7] | Potency [8] | outcome [9]

COc1nc(C)nc(N)n1
inactive: Potency [1] | Potency [2] | outcome [3] | Potency [4] | Potency [10] | outcome [5] | outcome [6] | outcome [9]

Nc1ccc2cc(S(=O)(=O)O)ccc2c1
inactive: Potency [1] | Potency [2] | outcome [3] | Potency [4] | outcome [5] | outcome [6] | Potency [7] | outcome [9]

CO
inactive: Potency [1] | Potency [2] | outcome [3] | Potency [4] | outcome [5] | outcome [6] | Potency [7] | Potency [8] | outcome [9] | Potency [11] | Potency [12]

CN(C)CCn1nnnc1SCC1=C(C(=O)O)N2C(=O)[C@@H](NC(=O)Cc3csc(N)n3)[C@H]2SC1
inactive: Potency [1] | Potency [2] | outcome [3] | Potency [4] | outcome [5] | outcome [6] | Potency [8] | outcome [9]

O=C(O)c1ccccc1-c1ccc(C(F)(F)F)cc1
inactive: Potency [1] | Potency [2] | outcome [3] | Potency [4] | Potency [10] | outcome [5] | outcome [9]

C1CCCCCCCCCCC1
inactive: activation [1] 0.57% [at 15.8 µM] | activity change, negative = cytotoxicity [2] 1.49% [at 15.8 µM] | activity change, negative = cytotoxicity [3] -2.08% [at 19 µM] | viability change, negative = cytotoxic [4] 0.43% [at 19 µM] | activity change, negative = inhibition [10] -7.22% [at 23.6 µM] | viability change, negative = cytotoxic [5] -17.1% [at 19 µM] | activity change, negative = cytotoxicity [6] -6.25% [at 19 µM] | viability change, negative = cytotoxic [9] 11% [at 19 µM] | activation [12] 0.749% [at 19 µM]

CO[Si](CCCNCCC[Si](OC)(OC)OC)(OC)OC
inactive: Potency [1] | Potency [2] | outcome [3] | Potency [4] | outcome [5] | outcome [6] | Potency [8] | outcome [9]

CC(C)[C@H](N)C(=O)OCCOCn1cnc2c(=O)[nH]c(N)nc21
inactive: Potency [1] | Potency [2] | outcome [3] | Potency [4] | Potency [10] | outcome [5] | outcome [6] | outcome [9]

COC(C(=O)O)c1ccccc1 (stereo not drawn)
inactive: Potency [1] | Potency [2] | outcome [3] | Potency [4] | outcome [5] | outcome [6] | Potency [7] | Potency [8] | outcome [9]

CC(C)(C)OC(=O)N1C[C@@H](F)C[C@H]1C(=O)O
inactive: Potency [1] | Potency [2] | outcome [3] | Potency [4] | Potency [10] | outcome [5] | Potency [7] | Potency [8] | outcome [9]

CO[Si](OC)(OC)OC
inactive: Potency [1] | Potency [2] | outcome [3] | Potency [4] | outcome [5] | outcome [6] | Potency [7] | outcome [9]

O=C1OC(=O)c2cc([N+](=O)[O-])ccc21
inactive: Potency [1] | Potency [2] | outcome [3] | Potency [4] | outcome [5] | outcome [6] | outcome [9]

CC(C)CCCC(C)CCCC(C)CCCCC(C)CCCC(C)CCCC(C)C (stereo not drawn)
inactive: Potency [1] | Potency [2] | outcome [3] | Potency [4] | Potency [10] | outcome [5] | Potency [7] | Potency [8] | outcome [9]

Cc1ncc(CSSCc2cnc(C)c(O)c2CO)c(CO)c1O
inactive: Potency [1] | Potency [2] | outcome [3] | Potency [4] | Potency [10] | outcome [5] | outcome [6] | outcome [9] | Potency [11] | Potency [12]

C1COCCO1
inactive: Potency [1] | Potency [2] | outcome [3] | Potency [4] | Potency [10] | outcome [5] | outcome [6] | outcome [9] | Potency [11] | Potency [12]

Nc1nc2c(ncn2CCC(CO)CO)c(=O)[nH]1
inactive: Potency [1] | Potency [2] | outcome [3] | Potency [4] | Potency [10] | outcome [5] | outcome [6] | outcome [9] | Potency [11] | Potency [12]

NC(=O)c1c(Cl)cccc1Cl
inactive: Potency [1] | Potency [2] | outcome [3] | Potency [4] | outcome [5] | outcome [6] | Potency [8] | outcome [9] | Potency [11] | Potency [12]

— PubChem BioAssay (Tox21)
